The entries come from a sample that favours hits as a whole.
Pf Dd2 inh – Plasmodium falciparum Dd2 growth inhibition | P. falciparum Dd2 growth, SYBR Green, 72 h | Potency, µM (highest dose often 28.9 µM), without a hit: top-dose activity, negative = inhibition, most hits filed as inhibitors | 120,000 compounds, 4.3% hits; active = well fitted inhibition curve with a large enough effect;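 note: plate controls were DMSO vehicle for no effect and reference drug for full effect; nearly all actives have a fitted effect of over 65% in size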
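Infected erythrocytes (Dd2, 0.3% parasitemia, 2.5% hematocrit final) are added to compound in RPMI-1640/Albumax II medium, grown 72 h at 37C in low oxygen, then lysed with saponin/Triton-X containing SYBR Green and read by fluorescence.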
Starred values were filed as active, the others as inactive; i = inactive; ! = not confirmed by another sample; [ ] = dose if it differs, or a comment. Potency is the fitted concentration of half-maximal effect.

SMILES | Pf Dd2 inh
Cc1ccc([S+](=O)([O-])N2CCc3nc(C)nc(-c4ccc(Cl)cc4)c3CC2)cc1 | 13.0%
O=C(COc1ccc(Cl)cc1Cl)Nc1cccc2cccnc12 | 10.9%
O=C(Nc1ccccc1)c1ccc(-c2cccc3c2CCNC3)o1 | 11.2µM*
Cc1ccsc1CN(Cc1ccco1)c1cnc(S(C)(=O)=O)nc1C(=O)Nc1ccc(Cl)cc1 | 4.47µM*
CC(C)N[C@H]1C[C@@H](Cc2cc(CCO)on2)C1(C)C | -8.7%[44.1 µM]
CC(C)(C)OC(=O)N1CCC(c2c(C(=O)N3CCCCC3)cnn2-c2cccc(F)c2)CC1 | -5.2%
Cc1ccccc1Cn1cc(-c2ccncc2)cc1C(=O)N1CCN(c2ccccc2)CC1 | 3.55µM*
O=C(c1cc(-c2ccc(Cl)cc2)n[nH]1)N1CCN(S(=O)(=O)c2ccc(Br)s2)CC1 | -25.0%
COc1ccc2cc(C3CN(c4ncnc(C)c4C)CCO3)ccc2c1 (stereo not drawn) | -8.9%
CCOC(=O)c1cnc2c(ccc3ccccc32)c1Nc1ccccc1OCC | 30.4%
COc1cccc(CC(=O)NCC2CCCCC(=O)N2)c1 (stereo not drawn) | -0.5%
Cc1ccc(C2=CC(c3ccc(Cl)cc3)n3nc(-c4ccc(C)cc4)nc3N2)cc1 (stereo not drawn) | 1.26µM*
CCn1cc(-c2ccncc2)cc1C(=O)NCc1cccc(F)c1 | -0.4%
CC(C)(C)OC(=O)N1CCC(c2c(C(=O)N3CCN(c4ccccn4)CC3)cnn2-c2ccccc2)CC1 | -22.1%
Cc1ccc(Cl)cc1N1CCN(C(=O)c2cnn(C)c2C2CCN(C(=O)OC(C)(C)C)CC2)CC1 | 3.98µM*
COCCNC(=O)c1ccc2c(c1)N(C)C(CC(=O)N1CCC(N)CC1)CO2 (stereo not drawn) | -1.1%
Cc1cc(C)cc(NC(=O)N2CCC(OC3CCN(S(C)(=O)=O)CC3)CC2)c1 | -5.7%
CNc1nccc(N2CCC(CC(=O)O)CC2)n1 | 0.8%
COc1cc(C(=O)N2CCC[C@H]2c2nc(-c3ccc(F)cc3)no2)cc(OC)c1OC | 34.8%
Cc1cccc(OCC(=O)c2ccc3c(c2)N(CC(=O)Nc2ccccc2)C(=O)CO3)c1 | -3.8%
CC1(C)N=C(c2ccccc2)C(=O)N1CC(=O)N1CCN(c2ccccc2)CC1 | i
O=C(O)COCC(=O)N[C@H]1CCN2C(=O)c3cc(/C=C/c4ccccc4)ccc3NC(=O)[C@H]12 | -6.3%
CCc1ccc(C(=O)c2cnc3ccc(C)cc3c2S(=O)(=O)c2ccc(OC)cc2)cc1 | 11.2µM*
O=C1Nc2ccc(-c3cccs3)cc2C(=O)N2CC[C@H](NS(=O)(=O)c3ccc(Cl)cc3)C[C@@H]12 | -3.6%
O=C(N[C@@H]1CCC[C@@H]1C(=O)NC1CCCCCC1)c1ccncc1 | -0.9%
SMILES | Pf Dd2 inh
O=C(NC1CCN(c2cc(C(F)(F)F)ncn2)CC1)c1ccccc1 | 26.7%
CCCNC(=O)N1CCCC(c2nc(C3CCOCC3)no2)C1 (stereo not drawn) | 34.3%
COCC1CN(C(=O)CCc2cccc(OC)c2)CC12CCNCC2 (stereo not drawn) | 32.7%
COc1ccc(C(=O)NCCn2c(C)cnc2-c2ccncc2)cc1 | i
O=C(NC[C@H]1O[C@H](Cc2cc(-c3ccc(F)cc3)on2)CC[C@@H]1O)C1CCC1 | i
CNC1CCc2nn(C)c(=O)n2CC1 (stereo not drawn) | 21.0%
CN(C)c1cccc(Oc2nnnn2[C@H]2CO[C@H]3[C@@H]2OC[C@@H]3NS(=O)(=O)c2ccccc2C#N)c1 | -26.7%
CCNC(=O)NCC1c2cc(OC)c(OC)cc2CCN1C(=O)Nc1ccccc1OC (stereo not drawn) | i
Cc1noc(C)c1CC(=O)N1CCC(c2noc(-c3cnccn3)n2)C1 (stereo not drawn) | 37.5%[5.79 µM]
CCOC(=O)c1ccccc1NC(=O)Nc1cc2c(cc1N1CCCC1)n(C)c(=O)n2C | -38.6%
O=C(NCc1ccc(F)cc1)c1ccc(CSc2nc3ccncc3n2Cc2ccc(F)cc2)cc1 | 11.2µM*
NC1CCN(Cc2ccc(C(=O)NCc3ccc(S(N)(=O)=O)cc3)c(=O)[nH]2)C1 (stereo not drawn) | -7.9%
O=C(O)C[C@@H]1CCN(C(=O)C2CCCC2)C[C@@H]1CC1=NCCc2cc(F)ccc21 | -3.6%[44.1 µM]
O=C(C1CC(=O)N(c2n[nH]c3ccccc23)C1)N1CCN(CCc2ccncc2)CC1 (stereo not drawn) | -14.3%
CCOCCCNC(=O)CN1CCCc2nc(C3CC3)ncc2C1=O | 5.2%
COCCOC1CCN(C(=O)Cc2c[nH]c3ccccc23)CC1 | 21.1%
COc1ccc(CN2C(=O)CO[C@H](c3ccc(NS(=O)(=O)c4ccc(F)cc4)cc3)[C@H]2CO)cc1 | -28.8%
Cc1cccc(NC(=O)NC2CCN(C(=O)N3CC4CC(C3)[C@H]3CCCC(=O)N3C4)CC2)c1 (stereo partly drawn) | i
O=C1NC2(CCCN(C(=O)c3ccc(F)cc3)C2)COc2ccccc21 (stereo not drawn) | i
O=C(c1nnc(CNc2ccc(OC(F)(F)F)cc2)n1-c1ccccc1)N1CCC[C@@H]1CN1CCCC1 | -3.8%
Cn1nc(C2CCN(C(=O)CCCc3ccccc3)CC2)c2c1CCOC2 | i[5.79 µM]
CN(C)c1ccc(NC(=O)CCn2ccn3nc4c(c3c2=O)CCCC4)cc1 | 3.98µM*
CCc1noc(-c2cn(C3CCN(C(=O)c4ccsc4)CC3)nn2)n1 | i
N#Cc1ccc(CN2C[C@@H](NC(=O)c3cccnc3)C[C@H]2CO)cc1 | -19.7%
CCN1CCN(Cc2cc3ccc(C)cc3nc2-c2ccc(OC)c(OC)c2)CC1 | -28.8%
SMILES | Pf Dd2 inh
O=C(c1c[nH]c2ccccc12)N1CCN(c2cc(-c3cccs3)[nH]n2)CC1 | -14.5%
CCNC(=O)[C@@H]1C[C@H](NC(=O)c2ccn(CC)n2)CN1C1CCOCC1 | -19.2%
Cc1cccc(NC(=O)C(=O)NCC(c2cccnc2)N2CCN(Cc3ccccc3)CC2)c1 (stereo not drawn) | 7.94µM*
Cn1c(=O)c2cc(C(=O)NCCCN3CCN(c4ccccc4F)CC3)sc2c2ccccc21 | 53.6%[5.79 µM]
COc1cc(OC)nc(N2C[C@H]3OC(=O)N(Cc4ccccc4OC)[C@H]3C2)n1 | 3.55µM*
O=C(c1ccc(Cl)cc1)N1CC2(CCN(Cc3ccc(Cl)cc3)CC2)Cc2ccccc21 | 12.6µM*
C#CCNC(=O)c1nc(C(C)(C)C)c2ccccn12 | -1.8%[44.1 µM]
O=C1NC(=NC2CCCCC2)C2(CCN(Cc3ccccc3)C2)N1c1cc(F)cc(F)c1 (stereo not drawn) | 1.78µM*
Cc1cccc(-c2cc(-c3ccccc3)nc(SCC(=O)Nc3ccccc3)c2C#N)c1 | 13.3%
CCN1C(=O)C2(CCN(C(=O)N(C)C)CC2)c2ccccc21 | 41.5%
c1csc(-c2nc3nccc(-c4ccncc4)n3n2)c1 | -13.1%
CCc1noc(-c2nc(Cc3cccc(F)c3)no2)n1 | i
COc1ccccc1N1CCN(c2csc3ccccc3c2=O)CC1 | -9.5%
CCn1cnnc1CC1CCCN(C(=O)Nc2ccc(C(=O)OC)cc2)C1 (stereo not drawn) | i
COCCNC(=O)[C@H]1C[C@H](Oc2ccccc2)CN1C(=O)COC | 24.8%
COc1c(Cl)cc(C(=O)Nc2cc(-c3nc4ccccc4[nH]3)ccc2C)cc1Cl | -28.0%
O=C(c1nc(-c2cccc(C(F)(F)F)c2)c2ccccn12)N1CCN(c2ncccn2)CC1 | -1.6%
Cc1ccc(NC(=O)CCS(=O)(=O)c2cc(Br)cc3c2N(C(=O)C2CC2)CC3)cc1 | 1µM*
O=C(NC1CCCCC1)c1cc2c(s1)CCN(C(=O)c1ccc(F)cc1)C2 | i
Cc1ccc(-c2cn3c(n2)sc2cc(C(=O)NCCCc4ccccc4)ccc23)c(C)c1 | 5.01µM*
COCCN1C(=O)c2cccn2CC1CNC(=O)c1cccc(C)c1 (stereo not drawn) | -4.5%
Cc1cc(C(=O)N2CCn3nc(C(O)CO)cc3C2)c2c(C)noc2n1 (stereo not drawn) | -17.4%
CN(C)c1ccc(C(=O)N2CCC3(CC2)N=C(c2cccc(Br)c2)NO3)cc1 | 37.4%
COC(=O)C(=O)N1CC[C@H]2NC(=O)N(c3ccccc3)C(=O)[C@H]21 | 7.3%[44.1 µM]
